Here are results for 1 sequence from publication PMC7862700, “An all-to-all approach to the identification of sequence-specific readers for epigenetic DNA modifications on cytosine”.

Test in all cases: DAPPL (digital affinity profiling via proximity ligation, sequencing); 10 mM Tris-HCl pH 7.5, 50 mM NaCl, 1 mM DTT, 4% glycerol, room temperature, 30 min; GST-TFs on glutathione beads, 16-mer random dsDNA library, 0.1% formaldehyde crosslink after washing; high values mean tight binding
One test concerns the target T1, FEV (Homo sapiens, UniProt Q99581 1-238).
T1 sequence: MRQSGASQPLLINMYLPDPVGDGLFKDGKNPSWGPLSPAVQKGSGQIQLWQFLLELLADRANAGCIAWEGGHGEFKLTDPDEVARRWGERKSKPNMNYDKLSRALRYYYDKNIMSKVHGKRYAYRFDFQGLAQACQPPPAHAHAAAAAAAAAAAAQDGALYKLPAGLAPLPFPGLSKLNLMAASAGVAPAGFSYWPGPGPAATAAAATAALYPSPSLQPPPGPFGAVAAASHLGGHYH
Particulars: protein: recombinant; tags: N-terminal GST; dsDNA, one strand shown. An outline of the steps:
(§1)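 After expression in yeast as GST fusions, human transcription factors were bound to glutathione beads, DNA-barcoded and mixed with a tag-only sample. The pools were incubated with 200 nmole of a 16-mer random double-stranded DNA library in Tris/NaCl/DTT/glycerol buffer (30 min, room temperature), washed and crosslinked with 0.1% formaldehyde. Proximity ligation with BsaI/T4 ligase ran for 1 h at 37 °C, before PCR amplification and sequencing on an Illumina NextSeq500. Binding signal is a hexamer's read frequency for a factor divided by its frequency for the tag-only sample.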

The target in a further test is ETV5 (Homo sapiens, UniProt P41161 1-510). As to conditions: protein: recombinant; tags: N-terminal GST; dsDNA, one strand shown. An outline of the steps: as §1
Sequence of ETV5 (P41161 whole entry): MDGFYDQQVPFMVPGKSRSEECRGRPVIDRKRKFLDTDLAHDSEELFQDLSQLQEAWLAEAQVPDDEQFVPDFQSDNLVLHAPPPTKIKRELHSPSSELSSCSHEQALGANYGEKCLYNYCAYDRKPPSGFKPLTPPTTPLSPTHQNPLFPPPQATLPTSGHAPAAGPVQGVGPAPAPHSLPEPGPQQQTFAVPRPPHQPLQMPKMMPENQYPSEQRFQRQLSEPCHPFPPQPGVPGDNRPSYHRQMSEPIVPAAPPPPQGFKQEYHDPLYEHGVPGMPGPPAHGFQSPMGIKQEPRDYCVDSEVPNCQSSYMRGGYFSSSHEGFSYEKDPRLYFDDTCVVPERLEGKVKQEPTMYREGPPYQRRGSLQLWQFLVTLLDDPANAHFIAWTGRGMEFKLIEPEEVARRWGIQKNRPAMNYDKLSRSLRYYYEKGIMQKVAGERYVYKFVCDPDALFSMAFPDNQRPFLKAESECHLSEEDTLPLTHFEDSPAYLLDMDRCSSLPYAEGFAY
The target in another test is HSF1 (Homo sapiens, UniProt Q00613 1-529). As to conditions: protein: recombinant; tags: N-terminal GST; chain copies: 3; dsDNA, one strand shown. The method in brief: as §1
Sequence of HSF1 (Q00613 whole entry): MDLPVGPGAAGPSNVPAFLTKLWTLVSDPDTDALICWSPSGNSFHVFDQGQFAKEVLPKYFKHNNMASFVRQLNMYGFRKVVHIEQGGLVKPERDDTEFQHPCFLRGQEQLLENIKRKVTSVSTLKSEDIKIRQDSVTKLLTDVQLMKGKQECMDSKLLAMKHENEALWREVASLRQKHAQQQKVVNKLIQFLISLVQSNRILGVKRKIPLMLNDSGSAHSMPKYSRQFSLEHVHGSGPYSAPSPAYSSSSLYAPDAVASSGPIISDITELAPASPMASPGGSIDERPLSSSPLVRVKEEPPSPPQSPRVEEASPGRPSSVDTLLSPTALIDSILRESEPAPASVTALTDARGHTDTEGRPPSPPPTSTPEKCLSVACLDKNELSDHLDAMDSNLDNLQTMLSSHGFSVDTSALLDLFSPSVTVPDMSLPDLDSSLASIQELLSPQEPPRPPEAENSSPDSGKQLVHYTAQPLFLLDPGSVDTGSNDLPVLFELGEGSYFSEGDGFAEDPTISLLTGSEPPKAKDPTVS
The target in the next test is T2, SPIC (Homo sapiens, UniProt Q8N5J4 1-248).
T2 sequence: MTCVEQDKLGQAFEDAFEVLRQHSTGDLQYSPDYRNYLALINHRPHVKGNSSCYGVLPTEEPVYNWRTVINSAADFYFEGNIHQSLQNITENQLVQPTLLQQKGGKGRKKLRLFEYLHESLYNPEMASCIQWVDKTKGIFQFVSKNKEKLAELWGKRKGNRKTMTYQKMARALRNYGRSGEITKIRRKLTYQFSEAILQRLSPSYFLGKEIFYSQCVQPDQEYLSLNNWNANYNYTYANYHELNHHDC
Particulars: protein: recombinant; tags: N-terminal GST; dsDNA, one strand shown. An outline of the steps:
as §1

For a further test, the target named is ELF4 (Homo sapiens, UniProt Q99607 1-663). Particulars: protein: recombinant; tags: N-terminal GST; dsDNA, one strand shown. An outline of the steps:
as §1

Another test deals with T3, ELK4 (Homo sapiens, UniProt P28324-2 1-405).
T3 sequence: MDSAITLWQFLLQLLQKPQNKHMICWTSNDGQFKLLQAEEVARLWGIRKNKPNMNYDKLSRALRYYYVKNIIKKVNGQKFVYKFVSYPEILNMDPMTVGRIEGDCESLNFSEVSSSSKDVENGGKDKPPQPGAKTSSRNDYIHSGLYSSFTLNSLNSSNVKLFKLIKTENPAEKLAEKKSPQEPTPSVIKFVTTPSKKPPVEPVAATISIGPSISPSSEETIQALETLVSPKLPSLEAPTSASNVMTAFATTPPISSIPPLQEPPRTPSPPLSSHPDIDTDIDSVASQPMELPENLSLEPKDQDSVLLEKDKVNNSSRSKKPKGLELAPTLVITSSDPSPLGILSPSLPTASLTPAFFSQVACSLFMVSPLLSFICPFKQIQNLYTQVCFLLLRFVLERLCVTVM
As to conditions: protein: recombinant; tags: N-terminal GST; dsDNA, one strand shown. An outline of the steps:
as §1

For a further test, the target named is T4, ETV2 (Homo sapiens, UniProt O00321 1-342).
T4 sequence: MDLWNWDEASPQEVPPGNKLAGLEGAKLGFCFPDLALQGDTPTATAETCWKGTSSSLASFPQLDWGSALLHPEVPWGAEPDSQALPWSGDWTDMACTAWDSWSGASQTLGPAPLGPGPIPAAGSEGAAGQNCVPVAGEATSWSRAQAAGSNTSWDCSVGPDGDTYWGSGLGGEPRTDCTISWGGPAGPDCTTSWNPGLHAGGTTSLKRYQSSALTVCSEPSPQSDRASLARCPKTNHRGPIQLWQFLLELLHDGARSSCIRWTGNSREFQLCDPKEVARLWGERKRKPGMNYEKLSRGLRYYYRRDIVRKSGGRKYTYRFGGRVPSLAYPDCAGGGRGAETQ
Particulars: protein: recombinant; tags: N-terminal GST; dsDNA, one strand shown. The method in brief: as §1

The next test deals with T5, ELF3 (Homo sapiens, UniProt P78545 1-371).
T5 sequence: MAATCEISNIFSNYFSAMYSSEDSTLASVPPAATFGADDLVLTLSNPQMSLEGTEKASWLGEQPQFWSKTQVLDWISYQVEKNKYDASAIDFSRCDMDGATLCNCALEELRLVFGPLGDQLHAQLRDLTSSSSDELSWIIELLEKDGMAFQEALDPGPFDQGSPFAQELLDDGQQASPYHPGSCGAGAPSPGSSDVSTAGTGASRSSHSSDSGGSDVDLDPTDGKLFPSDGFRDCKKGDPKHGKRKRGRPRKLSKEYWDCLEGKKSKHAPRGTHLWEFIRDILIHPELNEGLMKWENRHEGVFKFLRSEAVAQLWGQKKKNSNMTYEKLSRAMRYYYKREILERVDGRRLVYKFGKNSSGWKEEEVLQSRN
Particulars: protein: recombinant; tags: N-terminal GST; dsDNA, one strand shown. The method in brief:
as §1

The next test has as its target CRX (Homo sapiens, UniProt O43186 1-299). As to conditions: protein: recombinant; tags: N-terminal GST; dsDNA, one strand shown. An outline of the steps: as §1
In the next test the target is ETV1 (Homo sapiens, UniProt P50549 1-477). As to conditions: protein: recombinant; tags: N-terminal GST; dsDNA, one strand shown. An outline of the steps: as §1
Sequence of ETV1 (P50549 whole entry): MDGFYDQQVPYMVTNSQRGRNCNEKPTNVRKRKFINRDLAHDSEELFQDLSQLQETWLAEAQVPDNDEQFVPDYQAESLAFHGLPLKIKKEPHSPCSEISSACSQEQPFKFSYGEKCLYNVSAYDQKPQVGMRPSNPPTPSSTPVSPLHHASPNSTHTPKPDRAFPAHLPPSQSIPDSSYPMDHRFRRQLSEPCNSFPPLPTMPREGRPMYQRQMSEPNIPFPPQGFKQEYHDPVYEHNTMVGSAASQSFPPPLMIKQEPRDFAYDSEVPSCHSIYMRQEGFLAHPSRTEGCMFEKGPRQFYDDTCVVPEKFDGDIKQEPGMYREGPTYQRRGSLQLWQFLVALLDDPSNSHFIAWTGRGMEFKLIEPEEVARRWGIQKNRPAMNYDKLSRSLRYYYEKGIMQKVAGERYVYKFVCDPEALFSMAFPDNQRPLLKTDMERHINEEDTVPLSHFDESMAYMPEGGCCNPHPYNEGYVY
In another test the target is T6, ERF (Homo sapiens, UniProt P50548 1-548).
T6 sequence: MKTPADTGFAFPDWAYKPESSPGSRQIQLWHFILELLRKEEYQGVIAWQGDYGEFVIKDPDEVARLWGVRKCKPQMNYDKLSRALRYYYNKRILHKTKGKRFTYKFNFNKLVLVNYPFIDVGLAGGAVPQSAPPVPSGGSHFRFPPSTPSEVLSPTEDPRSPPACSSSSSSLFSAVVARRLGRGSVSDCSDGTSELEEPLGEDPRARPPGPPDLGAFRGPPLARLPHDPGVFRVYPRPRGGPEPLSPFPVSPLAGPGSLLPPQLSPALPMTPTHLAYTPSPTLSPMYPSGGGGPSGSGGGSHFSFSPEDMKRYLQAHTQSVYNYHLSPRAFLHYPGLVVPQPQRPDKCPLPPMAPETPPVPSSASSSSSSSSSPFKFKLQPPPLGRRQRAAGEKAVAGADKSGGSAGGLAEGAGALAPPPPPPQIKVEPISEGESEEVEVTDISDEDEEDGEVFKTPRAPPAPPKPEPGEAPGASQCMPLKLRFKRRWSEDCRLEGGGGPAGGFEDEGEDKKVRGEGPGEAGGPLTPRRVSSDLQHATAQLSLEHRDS
As to conditions: protein: recombinant; tags: N-terminal GST; dsDNA, one strand shown. The method in brief: as §1

For the next test, the target named is T7, ETV3L (Homo sapiens, UniProt Q6ZN32 1-361).
T7 sequence: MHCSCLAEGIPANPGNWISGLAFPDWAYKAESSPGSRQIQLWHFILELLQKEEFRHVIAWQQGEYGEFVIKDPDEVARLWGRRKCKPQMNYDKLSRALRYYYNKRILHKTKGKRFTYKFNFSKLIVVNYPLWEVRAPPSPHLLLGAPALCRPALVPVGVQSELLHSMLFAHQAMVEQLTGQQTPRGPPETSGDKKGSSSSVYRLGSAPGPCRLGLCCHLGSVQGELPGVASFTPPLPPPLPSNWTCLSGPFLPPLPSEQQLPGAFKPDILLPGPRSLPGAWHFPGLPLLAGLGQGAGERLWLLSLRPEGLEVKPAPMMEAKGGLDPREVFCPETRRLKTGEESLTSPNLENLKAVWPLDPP
As to conditions: protein: recombinant; tags: N-terminal GST; dsDNA, one strand shown. The method in brief: as §1

The next test deals with T8, ETS2 (Homo sapiens, UniProt P15036 1-469).
T8 sequence: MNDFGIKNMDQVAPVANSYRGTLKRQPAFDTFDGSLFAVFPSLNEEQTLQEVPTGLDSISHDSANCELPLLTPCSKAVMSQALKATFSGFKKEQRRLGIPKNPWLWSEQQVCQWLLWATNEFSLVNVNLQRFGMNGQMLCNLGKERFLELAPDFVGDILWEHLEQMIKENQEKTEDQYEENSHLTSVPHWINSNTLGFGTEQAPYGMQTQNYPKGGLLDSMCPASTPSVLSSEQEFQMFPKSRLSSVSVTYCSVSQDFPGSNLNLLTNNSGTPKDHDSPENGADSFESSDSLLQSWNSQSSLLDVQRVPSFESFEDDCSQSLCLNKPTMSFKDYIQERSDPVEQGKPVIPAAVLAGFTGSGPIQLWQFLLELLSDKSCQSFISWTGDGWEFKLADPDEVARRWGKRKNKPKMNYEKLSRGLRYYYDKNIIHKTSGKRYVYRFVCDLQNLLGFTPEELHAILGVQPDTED
Particulars: protein: recombinant; tags: N-terminal GST; dsDNA, one strand shown. The method in brief:
as §1

A further test deals with T9, SPDEF (Homo sapiens, UniProt O95238 1-335).
T9 sequence: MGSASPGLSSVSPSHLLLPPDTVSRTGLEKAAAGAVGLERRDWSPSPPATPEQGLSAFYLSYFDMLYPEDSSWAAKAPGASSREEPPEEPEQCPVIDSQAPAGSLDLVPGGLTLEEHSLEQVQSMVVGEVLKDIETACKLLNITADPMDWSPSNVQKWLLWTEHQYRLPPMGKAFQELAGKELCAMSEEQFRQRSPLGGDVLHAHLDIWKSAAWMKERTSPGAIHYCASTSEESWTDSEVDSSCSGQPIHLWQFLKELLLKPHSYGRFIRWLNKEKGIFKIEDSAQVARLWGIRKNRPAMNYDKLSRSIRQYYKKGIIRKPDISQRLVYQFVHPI
As to conditions: protein: recombinant; tags: N-terminal GST; dsDNA, one strand shown. The method in brief:
as §1

The target in another test is T10, ETV7 (Homo sapiens, UniProt Q9Y603 1-341).
T10 sequence: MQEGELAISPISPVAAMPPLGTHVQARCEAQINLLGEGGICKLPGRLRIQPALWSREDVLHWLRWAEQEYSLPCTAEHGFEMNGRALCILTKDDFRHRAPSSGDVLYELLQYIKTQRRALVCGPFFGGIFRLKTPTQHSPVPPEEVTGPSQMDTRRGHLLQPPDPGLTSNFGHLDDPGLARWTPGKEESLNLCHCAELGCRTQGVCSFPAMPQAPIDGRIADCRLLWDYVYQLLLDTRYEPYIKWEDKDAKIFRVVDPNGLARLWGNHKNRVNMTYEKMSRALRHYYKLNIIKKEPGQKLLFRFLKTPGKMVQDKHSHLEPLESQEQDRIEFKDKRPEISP
Particulars: protein: recombinant; tags: N-terminal GST; dsDNA, one strand shown. The method in brief: as §1

In another test the target is T11, ELF5 (Homo sapiens, UniProt Q9UKW6-2 1-255).
T11 sequence: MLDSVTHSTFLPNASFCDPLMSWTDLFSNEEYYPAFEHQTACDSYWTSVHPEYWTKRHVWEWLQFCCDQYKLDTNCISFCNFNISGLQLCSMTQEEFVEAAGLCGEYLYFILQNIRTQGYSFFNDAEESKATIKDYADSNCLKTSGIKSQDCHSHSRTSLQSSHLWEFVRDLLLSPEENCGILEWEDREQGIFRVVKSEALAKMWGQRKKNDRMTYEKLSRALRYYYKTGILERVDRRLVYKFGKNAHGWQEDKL
Particulars: protein: recombinant; tags: N-terminal GST; dsDNA, one strand shown. The method in brief:
as §1

The target in another test is T12, ETV3 (Homo sapiens, UniProt P41162-2 1-143).
T12 sequence: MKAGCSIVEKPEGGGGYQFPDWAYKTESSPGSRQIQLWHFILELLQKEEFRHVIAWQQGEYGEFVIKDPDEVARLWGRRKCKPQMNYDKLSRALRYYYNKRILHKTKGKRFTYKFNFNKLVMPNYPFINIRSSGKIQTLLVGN
Particulars: protein: recombinant; tags: N-terminal GST; dsDNA, one strand shown. An outline of the steps: as §1

The target in the next test is ETV6 (Homo sapiens, UniProt P41212 1-452). As to conditions: protein: recombinant; tags: N-terminal GST; dsDNA, one strand shown. An outline of the steps: as §1
Sequence of ETV6 (P41212 whole entry): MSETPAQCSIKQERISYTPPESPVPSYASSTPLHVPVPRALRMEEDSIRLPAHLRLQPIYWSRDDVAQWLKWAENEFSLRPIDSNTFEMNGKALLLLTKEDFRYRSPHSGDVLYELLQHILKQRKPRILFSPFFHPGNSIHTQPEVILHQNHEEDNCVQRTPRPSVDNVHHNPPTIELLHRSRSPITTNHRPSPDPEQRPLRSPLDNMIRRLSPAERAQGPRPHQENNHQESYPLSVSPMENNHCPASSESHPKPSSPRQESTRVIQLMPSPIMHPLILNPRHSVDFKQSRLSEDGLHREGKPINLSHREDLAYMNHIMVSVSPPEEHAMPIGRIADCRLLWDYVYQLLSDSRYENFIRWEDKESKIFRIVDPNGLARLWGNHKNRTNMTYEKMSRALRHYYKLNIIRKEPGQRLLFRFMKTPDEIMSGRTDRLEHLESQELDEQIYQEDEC

Sequence of ELF4 (Q99607 whole entry): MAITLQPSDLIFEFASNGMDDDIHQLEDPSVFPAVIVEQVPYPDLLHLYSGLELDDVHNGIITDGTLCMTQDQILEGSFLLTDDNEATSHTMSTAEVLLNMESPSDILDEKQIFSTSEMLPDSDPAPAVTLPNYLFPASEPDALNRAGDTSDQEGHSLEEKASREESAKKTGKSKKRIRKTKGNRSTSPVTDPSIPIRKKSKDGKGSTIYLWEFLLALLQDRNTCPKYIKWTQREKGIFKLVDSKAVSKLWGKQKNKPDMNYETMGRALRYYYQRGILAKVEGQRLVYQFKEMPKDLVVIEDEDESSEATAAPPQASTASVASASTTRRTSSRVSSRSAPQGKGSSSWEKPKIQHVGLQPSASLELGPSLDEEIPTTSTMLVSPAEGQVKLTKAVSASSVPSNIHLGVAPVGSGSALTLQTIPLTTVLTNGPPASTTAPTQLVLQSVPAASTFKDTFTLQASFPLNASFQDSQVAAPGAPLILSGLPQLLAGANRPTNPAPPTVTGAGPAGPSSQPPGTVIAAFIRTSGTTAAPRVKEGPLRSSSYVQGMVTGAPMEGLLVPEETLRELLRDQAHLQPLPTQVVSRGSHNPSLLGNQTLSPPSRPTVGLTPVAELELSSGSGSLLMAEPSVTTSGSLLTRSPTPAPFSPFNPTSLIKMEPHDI
Sequence of CRX (O43186 whole entry): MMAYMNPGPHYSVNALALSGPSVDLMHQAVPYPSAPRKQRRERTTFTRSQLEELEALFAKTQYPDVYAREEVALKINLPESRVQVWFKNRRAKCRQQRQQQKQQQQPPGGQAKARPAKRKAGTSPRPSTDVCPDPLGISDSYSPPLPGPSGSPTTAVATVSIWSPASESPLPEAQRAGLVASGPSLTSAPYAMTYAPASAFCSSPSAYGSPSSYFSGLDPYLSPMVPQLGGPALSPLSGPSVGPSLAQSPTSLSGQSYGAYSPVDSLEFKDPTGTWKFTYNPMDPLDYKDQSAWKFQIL

In the case of CTTCAC, the binding signal with FEV is 1.34 fold enrichment (6-mer frequency, TF over GST control); in the test with ETV5, 1.37 fold enrichment (6-mer frequency, TF over GST control); with HSF1, 1.18 fold enrichment (6-mer frequency, TF over GST control); with SPIC, 1.57 fold enrichment (6-mer frequency, TF over GST control); with ELF4 it was 1.33 fold enrichment (6-mer frequency, TF over GST control); in the test with ELK4, 1.45 fold enrichment (6-mer frequency, TF over GST control). Also, the binding signal with ETV2 was 1.43 fold enrichment (6-mer frequency, TF over GST control); in the test with ELF3, 1.54 fold enrichment (6-mer frequency, TF over GST control); in the test with CRX, 1.17 fold enrichment (6-mer frequency, TF over GST control); in the test with ETV1, 1.37 fold enrichment (6-mer frequency, TF over GST control); with ERF it was 1.44 fold enrichment (6-mer frequency, TF over GST control); in the test with ETV3L, 1.44 fold enrichment (6-mer frequency, TF over GST control). For the same sequence, the binding signal in the test with ETS2 is 1.36 fold enrichment (6-mer frequency, TF over GST control); with SPDEF, 1.4 fold enrichment (6-mer frequency, TF over GST control); with ETV7, 1.45 fold enrichment (6-mer frequency, TF over GST control); with ELF5 it was 1.38 fold enrichment (6-mer frequency, TF over GST control); with ETV3 it was 1.45 fold enrichment (6-mer frequency, TF over GST control); with ETV6, 1.43 fold enrichment (6-mer frequency, TF over GST control).
